Assay results from publication PMC7862700, “An all-to-all approach to the identification of sequence-specific readers for epigenetic DNA modifications on cytosine”.

Tests used:
Experiment in all cases: DAPPL (digital affinity profiling via proximity ligation, sequencing); 10 mM Tris-HCl pH 7.5, 50 mM NaCl, 1 mM DTT, 4% glycerol, room temperature, 30 min; GST-TFs on glutathione beads, 16-mer random dsDNA library, 0.1% formaldehyde crosslink after washing; high values mean tight binding
FLI1 = target: T1, FLI1 (Homo sapiens, UniProt Q01543 1-452); conditions: protein: recombinant; tags: N-terminal GST; dsDNA, one strand shown
T1 sequence: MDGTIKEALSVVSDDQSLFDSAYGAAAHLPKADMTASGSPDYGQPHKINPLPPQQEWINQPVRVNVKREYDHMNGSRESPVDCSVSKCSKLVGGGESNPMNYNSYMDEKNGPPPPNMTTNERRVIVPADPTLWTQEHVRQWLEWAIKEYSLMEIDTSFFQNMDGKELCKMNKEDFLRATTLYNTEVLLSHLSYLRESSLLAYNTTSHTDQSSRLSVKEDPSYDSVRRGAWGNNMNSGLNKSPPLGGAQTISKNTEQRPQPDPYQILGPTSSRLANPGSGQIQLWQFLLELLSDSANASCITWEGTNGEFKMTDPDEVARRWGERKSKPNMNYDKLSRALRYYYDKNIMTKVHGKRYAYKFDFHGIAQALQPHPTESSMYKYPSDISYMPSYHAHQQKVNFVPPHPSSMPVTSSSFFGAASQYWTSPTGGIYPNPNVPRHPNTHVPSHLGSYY
Outline: (§1)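 Binding signal is defined as a hexamer's read frequency for one factor over its frequency for the tag-only sample. To obtain reads, GST-fused human transcription factors were expressed in yeast, captured on glutathione beads, barcoded with DNA and pooled with that sample. Pools met 200 nmole of a 16-mer random double-stranded DNA library in Tris/NaCl/DTT/glycerol buffer for 30 min at room temperature before washing, 0.1% formaldehyde crosslinking, proximity ligation (BsaI/T4 ligase, 1 h, 37 °C), PCR and Illumina NextSeq500 sequencing.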

ELK1 = target: T2, ELK1 (Homo sapiens, UniProt P19419 1-428); conditions: protein: recombinant; tags: N-terminal GST; dsDNA, one strand shown
T2 sequence: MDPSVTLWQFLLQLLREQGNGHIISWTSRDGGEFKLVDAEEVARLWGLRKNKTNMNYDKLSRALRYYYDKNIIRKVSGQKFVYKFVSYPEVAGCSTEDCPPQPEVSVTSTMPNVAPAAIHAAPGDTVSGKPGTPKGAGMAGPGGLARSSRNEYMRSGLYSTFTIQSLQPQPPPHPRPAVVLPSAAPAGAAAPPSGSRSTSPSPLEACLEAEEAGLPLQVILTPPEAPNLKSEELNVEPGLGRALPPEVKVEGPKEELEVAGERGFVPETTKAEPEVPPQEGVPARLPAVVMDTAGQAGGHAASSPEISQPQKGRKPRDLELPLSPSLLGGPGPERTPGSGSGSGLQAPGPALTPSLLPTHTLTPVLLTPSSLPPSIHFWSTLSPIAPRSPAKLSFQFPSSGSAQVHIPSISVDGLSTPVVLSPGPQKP
Outline: as §1

GABPA = target: T3, GABPA (Homo sapiens, UniProt Q06546 1-454); conditions: protein: recombinant; tags: N-terminal GST; dsDNA, one strand shown
T3 sequence: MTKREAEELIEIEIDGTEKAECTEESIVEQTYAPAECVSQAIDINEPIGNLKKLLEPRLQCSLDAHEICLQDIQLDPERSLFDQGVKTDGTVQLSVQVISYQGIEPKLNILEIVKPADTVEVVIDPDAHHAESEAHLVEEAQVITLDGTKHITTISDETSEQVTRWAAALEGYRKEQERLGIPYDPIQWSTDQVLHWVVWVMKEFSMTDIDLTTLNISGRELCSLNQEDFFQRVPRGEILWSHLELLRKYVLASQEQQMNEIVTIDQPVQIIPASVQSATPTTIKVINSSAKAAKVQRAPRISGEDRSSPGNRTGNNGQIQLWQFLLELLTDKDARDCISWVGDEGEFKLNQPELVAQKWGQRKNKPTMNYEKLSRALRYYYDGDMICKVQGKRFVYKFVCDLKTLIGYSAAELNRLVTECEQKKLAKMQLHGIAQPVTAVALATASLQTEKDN
Outline: as §1

ERG = target: T4, ERG (Homo sapiens, UniProt P11308 1-479); conditions: protein: recombinant; tags: N-terminal GST; dsDNA, one strand shown
T4 sequence: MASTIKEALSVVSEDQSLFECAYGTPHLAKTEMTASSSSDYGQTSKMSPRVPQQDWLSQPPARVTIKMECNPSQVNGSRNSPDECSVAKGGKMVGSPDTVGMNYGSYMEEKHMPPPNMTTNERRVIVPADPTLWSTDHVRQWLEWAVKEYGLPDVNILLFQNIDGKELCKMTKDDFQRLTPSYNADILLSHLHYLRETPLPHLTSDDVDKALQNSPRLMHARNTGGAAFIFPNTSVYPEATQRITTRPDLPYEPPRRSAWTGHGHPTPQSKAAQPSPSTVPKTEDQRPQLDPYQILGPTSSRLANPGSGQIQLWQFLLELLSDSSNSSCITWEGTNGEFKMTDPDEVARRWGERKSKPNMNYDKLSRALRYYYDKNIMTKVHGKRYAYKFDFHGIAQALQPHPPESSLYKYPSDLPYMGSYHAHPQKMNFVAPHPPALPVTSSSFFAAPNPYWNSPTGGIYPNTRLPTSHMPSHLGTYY
Outline: as §1

ELF1 = ELF1 (Homo sapiens, UniProt P32519 1-619); conditions: protein: recombinant; tags: N-terminal GST; dsDNA, one strand shown
Sequence of ELF1 (P32519 whole entry): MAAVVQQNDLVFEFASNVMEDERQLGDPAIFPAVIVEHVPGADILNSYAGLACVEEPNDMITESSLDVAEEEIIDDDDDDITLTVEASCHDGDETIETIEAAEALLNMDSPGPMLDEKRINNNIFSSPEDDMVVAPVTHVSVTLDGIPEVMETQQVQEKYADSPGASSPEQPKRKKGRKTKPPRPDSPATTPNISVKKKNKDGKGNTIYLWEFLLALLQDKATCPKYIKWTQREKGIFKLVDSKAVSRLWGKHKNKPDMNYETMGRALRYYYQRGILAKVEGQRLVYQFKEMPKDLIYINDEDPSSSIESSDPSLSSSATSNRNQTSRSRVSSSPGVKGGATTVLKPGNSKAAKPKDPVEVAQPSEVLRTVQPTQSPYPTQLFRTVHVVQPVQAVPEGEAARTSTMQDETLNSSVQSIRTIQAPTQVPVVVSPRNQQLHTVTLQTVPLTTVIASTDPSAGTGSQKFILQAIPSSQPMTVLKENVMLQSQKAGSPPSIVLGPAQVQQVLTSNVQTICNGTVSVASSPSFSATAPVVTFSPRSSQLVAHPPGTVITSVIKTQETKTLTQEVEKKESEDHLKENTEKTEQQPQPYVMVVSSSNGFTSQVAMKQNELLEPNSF
Outline: as §1

EHF = target: T5, EHF (Homo sapiens, UniProt Q9NZC4 1-300); conditions: protein: recombinant; tags: N-terminal GST; dsDNA, one strand shown
T5 sequence: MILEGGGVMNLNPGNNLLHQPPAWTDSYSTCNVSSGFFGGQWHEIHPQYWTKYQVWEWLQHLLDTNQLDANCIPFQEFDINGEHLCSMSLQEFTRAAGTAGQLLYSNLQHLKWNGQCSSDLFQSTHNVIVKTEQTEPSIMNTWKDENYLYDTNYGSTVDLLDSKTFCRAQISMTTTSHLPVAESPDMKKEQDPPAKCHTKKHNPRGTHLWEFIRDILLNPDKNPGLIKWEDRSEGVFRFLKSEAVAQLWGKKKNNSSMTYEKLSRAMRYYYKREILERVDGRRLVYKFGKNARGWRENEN
Outline: as §1

SPI1 = SPI1 (Homo sapiens, UniProt P17947 1-270); conditions: protein: recombinant; tags: N-terminal GST; dsDNA, one strand shown
Outline: as §1

SPIB = SPIB (Homo sapiens, UniProt Q01892 1-262); conditions: protein: recombinant; tags: N-terminal GST; dsDNA, one strand shown
Sequence of SPIB (Q01892 whole entry): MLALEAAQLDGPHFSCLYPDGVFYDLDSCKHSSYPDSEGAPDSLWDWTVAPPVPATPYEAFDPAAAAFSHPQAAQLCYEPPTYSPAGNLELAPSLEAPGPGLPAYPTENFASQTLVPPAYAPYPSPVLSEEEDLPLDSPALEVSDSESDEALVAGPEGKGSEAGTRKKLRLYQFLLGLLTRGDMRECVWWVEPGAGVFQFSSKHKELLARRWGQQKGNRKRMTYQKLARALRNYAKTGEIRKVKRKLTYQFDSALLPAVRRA
Outline: as §1

ELK3 = target: T6, ELK3 (Homo sapiens, UniProt P41970 1-407); conditions: protein: recombinant; tags: N-terminal GST; dsDNA, one strand shown
T6 sequence: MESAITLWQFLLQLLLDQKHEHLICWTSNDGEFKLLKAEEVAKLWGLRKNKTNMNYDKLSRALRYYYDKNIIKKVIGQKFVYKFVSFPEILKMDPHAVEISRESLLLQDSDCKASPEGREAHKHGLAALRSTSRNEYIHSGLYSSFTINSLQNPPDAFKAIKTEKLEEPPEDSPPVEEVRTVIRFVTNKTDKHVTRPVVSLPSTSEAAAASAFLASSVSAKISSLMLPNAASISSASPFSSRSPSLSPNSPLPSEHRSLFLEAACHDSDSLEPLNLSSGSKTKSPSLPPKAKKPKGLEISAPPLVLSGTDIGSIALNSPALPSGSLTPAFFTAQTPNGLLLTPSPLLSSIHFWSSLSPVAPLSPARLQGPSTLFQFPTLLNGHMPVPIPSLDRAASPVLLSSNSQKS
Outline: as §1

FEV = target: T7, FEV (Homo sapiens, UniProt Q99581 1-238); conditions: protein: recombinant; tags: N-terminal GST; dsDNA, one strand shown
T7 sequence: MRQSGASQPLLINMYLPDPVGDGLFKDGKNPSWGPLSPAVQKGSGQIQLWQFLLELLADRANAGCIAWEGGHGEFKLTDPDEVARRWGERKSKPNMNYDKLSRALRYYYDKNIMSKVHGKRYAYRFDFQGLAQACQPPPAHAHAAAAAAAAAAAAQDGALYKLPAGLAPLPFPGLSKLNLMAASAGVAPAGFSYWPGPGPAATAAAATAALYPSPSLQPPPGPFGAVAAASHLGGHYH
Outline: as §1

ETV5 = ETV5 (Homo sapiens, UniProt P41161 1-510); conditions: protein: recombinant; tags: N-terminal GST; dsDNA, one strand shown
Sequence of ETV5 (P41161 whole entry): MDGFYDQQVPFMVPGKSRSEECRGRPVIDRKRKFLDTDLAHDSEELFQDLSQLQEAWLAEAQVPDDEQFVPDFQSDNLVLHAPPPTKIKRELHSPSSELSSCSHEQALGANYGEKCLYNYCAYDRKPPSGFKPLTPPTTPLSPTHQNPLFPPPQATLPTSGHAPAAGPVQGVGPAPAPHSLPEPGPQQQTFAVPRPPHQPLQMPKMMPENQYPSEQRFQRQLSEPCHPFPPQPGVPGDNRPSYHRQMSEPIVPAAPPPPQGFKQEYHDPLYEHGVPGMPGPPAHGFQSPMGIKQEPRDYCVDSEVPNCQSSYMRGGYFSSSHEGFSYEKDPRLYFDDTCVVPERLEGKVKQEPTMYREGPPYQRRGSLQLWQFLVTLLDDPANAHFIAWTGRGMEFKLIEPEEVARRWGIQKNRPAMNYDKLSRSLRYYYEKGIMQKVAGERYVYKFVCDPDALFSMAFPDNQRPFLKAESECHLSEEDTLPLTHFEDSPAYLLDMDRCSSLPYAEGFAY
Outline: as §1

HSF1 = HSF1 (Homo sapiens, UniProt Q00613 1-529); conditions: protein: recombinant; tags: N-terminal GST; chain copies: 3; dsDNA, one strand shown
Sequence of HSF1 (Q00613 whole entry): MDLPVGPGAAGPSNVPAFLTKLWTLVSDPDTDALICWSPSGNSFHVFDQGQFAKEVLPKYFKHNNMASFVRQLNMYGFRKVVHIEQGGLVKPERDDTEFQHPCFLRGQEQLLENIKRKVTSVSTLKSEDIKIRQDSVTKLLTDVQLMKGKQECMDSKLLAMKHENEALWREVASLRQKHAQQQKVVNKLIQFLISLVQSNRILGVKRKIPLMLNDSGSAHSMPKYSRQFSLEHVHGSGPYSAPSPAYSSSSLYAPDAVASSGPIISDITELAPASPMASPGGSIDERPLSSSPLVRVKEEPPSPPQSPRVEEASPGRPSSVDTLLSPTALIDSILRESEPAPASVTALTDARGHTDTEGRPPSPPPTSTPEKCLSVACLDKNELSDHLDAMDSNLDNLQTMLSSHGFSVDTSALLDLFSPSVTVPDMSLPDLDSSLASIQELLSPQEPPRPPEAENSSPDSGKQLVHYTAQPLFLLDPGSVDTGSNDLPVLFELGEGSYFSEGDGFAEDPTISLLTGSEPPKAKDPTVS
Outline: as §1

SPIC = target: T8, SPIC (Homo sapiens, UniProt Q8N5J4 1-248); conditions: protein: recombinant; tags: N-terminal GST; dsDNA, one strand shown
T8 sequence: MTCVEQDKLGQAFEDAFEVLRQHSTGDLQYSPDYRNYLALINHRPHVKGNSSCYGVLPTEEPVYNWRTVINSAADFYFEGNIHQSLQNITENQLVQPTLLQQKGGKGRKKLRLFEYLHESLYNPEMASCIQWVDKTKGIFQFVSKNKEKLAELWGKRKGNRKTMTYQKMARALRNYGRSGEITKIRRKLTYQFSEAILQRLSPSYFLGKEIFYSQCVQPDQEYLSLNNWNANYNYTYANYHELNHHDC
Outline: as §1

ELF4 = ELF4 (Homo sapiens, UniProt Q99607 1-663); conditions: protein: recombinant; tags: N-terminal GST; dsDNA, one strand shown
Sequence of ELF4 (Q99607 whole entry): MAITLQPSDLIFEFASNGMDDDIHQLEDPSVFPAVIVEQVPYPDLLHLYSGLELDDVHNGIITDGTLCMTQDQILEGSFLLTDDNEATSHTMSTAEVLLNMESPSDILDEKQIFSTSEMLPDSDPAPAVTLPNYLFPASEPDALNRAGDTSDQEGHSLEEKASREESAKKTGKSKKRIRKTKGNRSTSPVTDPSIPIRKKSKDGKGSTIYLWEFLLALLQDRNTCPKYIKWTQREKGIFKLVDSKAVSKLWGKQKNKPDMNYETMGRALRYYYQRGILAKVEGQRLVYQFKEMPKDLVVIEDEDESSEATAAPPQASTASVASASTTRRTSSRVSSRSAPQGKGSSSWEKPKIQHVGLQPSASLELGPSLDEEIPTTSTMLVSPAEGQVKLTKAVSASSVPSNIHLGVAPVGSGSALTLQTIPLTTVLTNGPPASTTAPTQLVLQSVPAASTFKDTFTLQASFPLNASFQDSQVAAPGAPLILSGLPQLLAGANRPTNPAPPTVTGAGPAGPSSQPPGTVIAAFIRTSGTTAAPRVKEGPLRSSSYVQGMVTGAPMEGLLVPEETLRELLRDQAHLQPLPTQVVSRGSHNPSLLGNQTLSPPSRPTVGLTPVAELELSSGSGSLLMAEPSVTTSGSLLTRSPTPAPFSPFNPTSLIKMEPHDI
Outline: as §1

ELK4 = target: T9, ELK4 (Homo sapiens, UniProt P28324-2 1-405); conditions: protein: recombinant; tags: N-terminal GST; dsDNA, one strand shown
T9 sequence: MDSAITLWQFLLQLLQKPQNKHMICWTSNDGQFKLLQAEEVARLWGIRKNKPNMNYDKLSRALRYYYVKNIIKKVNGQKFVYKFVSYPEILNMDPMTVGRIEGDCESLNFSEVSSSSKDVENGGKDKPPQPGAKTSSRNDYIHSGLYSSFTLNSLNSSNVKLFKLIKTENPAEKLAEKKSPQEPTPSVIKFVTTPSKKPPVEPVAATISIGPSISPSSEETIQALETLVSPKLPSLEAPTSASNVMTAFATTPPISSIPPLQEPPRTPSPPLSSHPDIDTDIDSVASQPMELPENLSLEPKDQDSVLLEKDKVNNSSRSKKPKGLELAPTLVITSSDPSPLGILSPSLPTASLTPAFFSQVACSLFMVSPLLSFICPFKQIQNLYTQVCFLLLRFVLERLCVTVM
Outline: as §1

ETV2 = target: T10, ETV2 (Homo sapiens, UniProt O00321 1-342); conditions: protein: recombinant; tags: N-terminal GST; dsDNA, one strand shown
T10 sequence: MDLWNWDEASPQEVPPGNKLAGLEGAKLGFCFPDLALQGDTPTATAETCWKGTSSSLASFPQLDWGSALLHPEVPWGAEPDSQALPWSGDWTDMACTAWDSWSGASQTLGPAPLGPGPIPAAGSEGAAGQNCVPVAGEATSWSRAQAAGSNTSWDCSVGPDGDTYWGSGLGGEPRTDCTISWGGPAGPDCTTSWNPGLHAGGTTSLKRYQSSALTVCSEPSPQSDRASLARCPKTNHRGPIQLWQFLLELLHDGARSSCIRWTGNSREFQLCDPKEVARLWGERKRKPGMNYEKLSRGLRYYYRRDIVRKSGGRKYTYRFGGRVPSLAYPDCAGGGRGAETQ
Outline: as §1

ELF3 = target: T11, ELF3 (Homo sapiens, UniProt P78545 1-371); conditions: protein: recombinant; tags: N-terminal GST; dsDNA, one strand shown
T11 sequence: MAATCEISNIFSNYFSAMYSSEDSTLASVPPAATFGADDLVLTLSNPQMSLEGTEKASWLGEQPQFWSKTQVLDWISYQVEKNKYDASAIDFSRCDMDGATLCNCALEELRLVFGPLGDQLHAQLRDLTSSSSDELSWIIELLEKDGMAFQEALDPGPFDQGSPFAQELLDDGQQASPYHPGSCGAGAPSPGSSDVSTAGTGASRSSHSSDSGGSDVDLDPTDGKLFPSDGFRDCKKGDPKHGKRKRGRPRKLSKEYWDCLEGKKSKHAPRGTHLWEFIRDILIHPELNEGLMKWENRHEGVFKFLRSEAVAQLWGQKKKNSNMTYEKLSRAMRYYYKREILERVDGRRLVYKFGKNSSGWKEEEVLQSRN
Outline: as §1

CRX = CRX (Homo sapiens, UniProt O43186 1-299); conditions: protein: recombinant; tags: N-terminal GST; dsDNA, one strand shown
Sequence of CRX (O43186 whole entry): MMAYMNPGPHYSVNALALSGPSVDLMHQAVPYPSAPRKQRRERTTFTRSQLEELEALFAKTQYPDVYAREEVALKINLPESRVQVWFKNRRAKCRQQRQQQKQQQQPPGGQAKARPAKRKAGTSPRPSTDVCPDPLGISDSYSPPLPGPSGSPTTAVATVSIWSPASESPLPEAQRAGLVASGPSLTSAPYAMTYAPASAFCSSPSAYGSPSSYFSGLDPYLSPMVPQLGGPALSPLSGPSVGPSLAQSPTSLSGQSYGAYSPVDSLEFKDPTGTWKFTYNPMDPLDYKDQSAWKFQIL
Outline: as §1

ETV1 = ETV1 (Homo sapiens, UniProt P50549 1-477); conditions: protein: recombinant; tags: N-terminal GST; dsDNA, one strand shown
Sequence of ETV1 (P50549 whole entry): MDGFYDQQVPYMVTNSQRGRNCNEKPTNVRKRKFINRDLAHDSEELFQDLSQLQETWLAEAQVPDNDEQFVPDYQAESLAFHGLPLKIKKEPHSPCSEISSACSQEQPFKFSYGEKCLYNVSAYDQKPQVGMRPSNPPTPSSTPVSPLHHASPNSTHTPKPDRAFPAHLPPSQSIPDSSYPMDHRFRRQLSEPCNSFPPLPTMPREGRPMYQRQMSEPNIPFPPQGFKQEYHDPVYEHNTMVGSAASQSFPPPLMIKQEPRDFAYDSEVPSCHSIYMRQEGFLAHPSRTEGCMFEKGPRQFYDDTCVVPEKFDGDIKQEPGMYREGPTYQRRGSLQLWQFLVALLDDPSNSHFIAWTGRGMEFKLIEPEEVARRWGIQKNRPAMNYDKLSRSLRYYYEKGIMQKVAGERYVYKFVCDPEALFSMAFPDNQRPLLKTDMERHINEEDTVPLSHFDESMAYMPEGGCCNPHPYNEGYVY
Outline: as §1

Sequence: TCTCCA
- binding signal (FLI1): 1.52 fold enrichment (6-mer frequency, TF over GST control)
- binding signal (ELK1): 1.46 fold enrichment (6-mer frequency, TF over GST control)
- binding signal (GABPA): 1.56 fold enrichment (6-mer frequency, TF over GST control)
- binding signal (ERG): 1.37 fold enrichment (6-mer frequency, TF over GST control)
- binding signal (ELF1): 1.43 fold enrichment (6-mer frequency, TF over GST control)
- binding signal (EHF): 1.55 fold enrichment (6-mer frequency, TF over GST control)
- binding signal (SPI1): 1.57 fold enrichment (6-mer frequency, TF over GST control)
- binding signal (SPIB): 1.44 fold enrichment (6-mer frequency, TF over GST control)
- binding signal (ELK3): 1.59 fold enrichment (6-mer frequency, TF over GST control)
- binding signal (FEV): 1.44 fold enrichment (6-mer frequency, TF over GST control)
- binding signal (ETV5): 1.39 fold enrichment (6-mer frequency, TF over GST control)
- binding signal (HSF1): 1.91 fold enrichment (6-mer frequency, TF over GST control)
- binding signal (SPIC): 1.36 fold enrichment (6-mer frequency, TF over GST control)
- binding signal (ELF4): 1.42 fold enrichment (6-mer frequency, TF over GST control)
- binding signal (ELK4): 1.69 fold enrichment (6-mer frequency, TF over GST control)
- binding signal (ETV2): 1.55 fold enrichment (6-mer frequency, TF over GST control)
- binding signal (ELF3): 1.29 fold enrichment (6-mer frequency, TF over GST control)
- binding signal (CRX): 1.52 fold enrichment (6-mer frequency, TF over GST control)
- binding signal (ETV1): 1.38 fold enrichment (6-mer frequency, TF over GST control)
